# Bioassay records (PubChem BioAssay)
# Tg IFNy HTS = T. gondii growth inhibition under IFN-gamma; Toxoplasma gondii growth in IFN-gamma-treated host cells; active compounds read low; activity change, negative = inhibition, % (no concentration beside the values); 69,000 compounds, 3.8% hits; in the data active = activity change below about -70%, passing the limit was not always enough;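 also: host cells are HeLa cells infected with Toxoplasma gondii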
# Active calls of the source: *; i = inactive; ! = a repeat was not active. Only a selection was taken, and hits are over-represented in it overall.
SMILES,Tg IFNy HTS
CCOC(=O)COc1ccc(Cl)cc1C(=O)OC,-38.0
FC(F)(F)c1cccc(CN(Cc2ccccn2)CC2CCCO2)c1 (centres undefined),-9.9
Cc1nn(-c2ccccc2)c(C)c1CC(=O)N1CCc2c(c(C(=O)N(C)C)nn2Cc2ccccc2)C1,5.1
c1ccc(-c2ccccn2)nc1,-5.3
O=C(O)CCc1cc(C(F)(F)F)cc(C(F)(F)F)c1,-7.1
CCn1c(CCNC(=O)Cc2c(F)cccc2Cl)nnc1SC,-2.7
COc1cccc(-c2nc(Cn3nnc(C(=O)Nc4cc(C)cc(C)c4)c3C)c(C)o2)c1OC,-104.7*
O=C(c1cc2cccnc2n(Cc2ccc(F)cc2)c1=O)N1CCCCCC1,-12.0
COCCn1cc2c(n1)C(CNC(=O)N(C)C)OCC2 (centres undefined),-58.5
COC(=O)CN1CCN(C(=O)c2cnc(-c3ccccc3)nc2)C(C)C1=O (centres undefined),6.0
CN(C)C(=O)CN1CC[C@@H](N(C)C)[C@@H]1Cc1cccnc1,-1.5
C=CCOCC12CCCOC1CCN(C(=O)c1cc(C)nn1CC)C2 (centres undefined),-6.0
COc1ccc(-c2cc(-c3ccccc3)c(-c3ccccc3)o2)cc1,-16.1
CN(CC1CCCCO1)c1ncnc2c1CCN(C(=O)c1cccnc1)C2 (centres undefined),-2.0
O=C(CCn1nnc2ccccc21)Nc1nnc(COc2ccc(F)cc2)s1,-68.8
Cc1nnsc1CN(C)C(=O)c1cc(CC(C)C)on1,1.9
COC(=O)Cc1cc(C2CCN(Cc3cccnc3OC)CC2)n[nH]1,-47.6
CCn1ccnc1CC1COc2ccccc2O1 (centres undefined),-18.5
COc1cc(-c2coc3cc(OC)c(OC)c(OC)c3c2=O)cc(OC)c1OC,2.3
CC(C)(C)c1cc(/C=C(\C#N)C(N)=S)cc(C(C)(C)C)c1O,-73.5*
O=C(CSCc1ccccc1Cl)N1CC[C@H](O)[C@@H](O)C1,-46.9
COc1ccccc1OCC(=O)O,25.4
O=C(c1cccnc1)N1CCC(c2cc(=O)[nH]c(N3CCOCC3)n2)C1 (centres undefined),49.1
CC(=O)c1c[nH]c2ccc(C)cc2c1=O,12.5
CC(c1ccccn1)N(C)Cc1nc2ccccc2n1C(C)C (centres undefined),-19.7
SMILES,Tg IFNy HTS
O=C(NCC1(Cn2cccn2)CC1)c1n[nH]c(=O)c2ccccc12,23.9
O=C1CC2(CCNC2)CN1c1ccc2c(c1)OCO2 (centres undefined),21.9
Cn1cc(-c2nc(-c3ccccc3)c(-c3ccccc3)[nH]2)c2ccccc21,36.0
CN(C)Cc1ccc(S(=O)(=O)n2ccc(/C=C/C(=O)NO)c2)cc1,-80.6*
CCOc1ccc(-c2nc3c(s2)CN(S(=O)(=O)c2ccc(OCC)cc2)CC3)cc1,37.1
CNCCC(Oc1ccc(C(F)(F)F)cc1)c1ccccc1 (centres undefined),-86.5*!
CCOCc1ncn2c1CN(C(=O)c1ccco1)CC2,-0.7
CC1(C)Cc2ccccc2-c2nc(-c3ccccc3)oc(=O)c21,5.8
Cn1ccc2c(-c3cc(N)nc(N4CCOCC4)n3)ccnc21,-16.9
COc1ccc(N2CC(NC(=O)c3cn4cc(Cl)ccc4n3)CC2=O)cc1 (centres undefined),-29.2
c1csc(-c2[nH]ncc2-c2ccnc(N3CCOCC3)n2)c1,-106.0*
COc1ccc(Cl)cc1NC(=O)Nc1cc(C)nc2ccccc12,-86.5*
CCc1cnc(N2CCc3ncc(CNc4ccccn4)n3CC2)nc1,-6.3
CCOc1cc(C(=O)Nc2ccc(Cl)c(-c3nc4ccccc4[nH]3)c2)cc(OCC)c1OCC,-75.9*
O=C(c1ccoc1)N1CC[C@@H]2CN(c3ncccn3)CCO[C@H]2C1,0.2
COc1cc(O)c(C(=O)c2ccccc2)cc1O,8.3
Clc1ccc(C(Cn2ccnc2)OCc2csc3c(Cl)cccc23)c(Cl)c1 (centres undefined),-79.2*
CCCCc1cc(C(=O)NC2CC(=O)N(c3cccc(OC)c3)C2)n[nH]1 (centres undefined),5.4
C=CCNc1ccccc1C(=O)N[C@H](C(N)=O)C(C)C,4.0
CCn1c(=O)c(-c2ccn[nH]2)cc2c(C)nc(N)nc21,-74.4*
Cc1nc(NCC2CC2)nc2c1COCC21CCN(c2ncc(F)cn2)C1 (centres undefined),-38.2
CC(C)(Cc1ccc2ccccc2c1)NC[C@@H](O)COc1cccc(Cl)c1C#N,-71.8*
COc1cc(NC(=O)Nc2ccc(-c3nc(-c4ccc(C)cc4)co3)cc2)cc(OC)c1OC,-39.4
Cc1ccc(NS(=O)(=O)c2cnn(C)c2C)cc1S(=O)(=O)N1CCOCC1,18.1
N#Cc1cccc(NC2COC3(CCN(C(=O)NC4CC4)C3)C2)n1 (centres undefined),-35.6
SMILES,Tg IFNy HTS
CSc1ncc(C(=O)N(C)C(C)Cc2ccccn2)cn1 (centres undefined),-6.8
COC(=O)c1cccc(NC(=O)c2cccc3[nH]cc(CN4CCCC4)c23)c1,16.2
COCC(=O)N1CCOCC2(CCC(CN(C)Cc3ccco3)O2)C1 (centres undefined),-46.3
CCCn1nnnc1SCC(=O)NCc1ccc(OC)cc1,4.3
O=C(Nc1ccccc1-c1ccccc1)c1csnn1,1.7
Cc1cc(C)cc(Sc2ccc3nnc(-c4ccccc4)n3n2)c1,-81.7*
CCCN1C(=O)C2(NCCc3c2[nH]c2ccc(OC)cc32)c2cc(Br)ccc21 (centres undefined),52.7
O=c1ccc2cc(S(=O)(=O)N(Cc3ccco3)CC3CCCO3)ccc2[nH]1 (centres undefined),29.7
CC(=O)[C@H]1CCC2C3CC=C4C[C@@H](O)CC[C@]4(C)C3CC[C@@]21C (some centres undefined),10.8
CCc1ccc(-c2noc(-c3nnn(Cc4nc(-c5ccc(C)cc5)oc4C)c3C)n2)cc1,-47.4
CC(C)C(=O)c1cc2c(s1)CCN2S(C)(=O)=O,-84.6*
O=C(c1cc2cccnc2n(Cc2ccccc2F)c1=O)N1CCN(c2ccc(F)cc2)CC1,-83.1*
COc1ccc(C(C)=O)cc1CSc1nc2ccc(C(F)(F)F)cc2[nH]1,-51.6
COc1cccc(NC(=O)C2=C(C)C(=O)OC23CCN(Cc2ccccc2)CC3)c1,i
O=C(Cn1ncc2c(N3CCCC3)ncnc21)NCc1ccncc1,-35.2
O=C(Cn1c(=O)cc(C(=O)N2CCCC2)c2ccccc21)Nc1ccc(Cl)cc1,7.2
Cc1oc(-c2ccc(NC(=O)Cc3ccc(Cl)cc3)cc2)nc1Cn1cccn1,-36.1
COc1cccc(C(=O)N(C)C2CCCN(C(=O)Cn3nnc4ccccc43)CC2)c1 (centres undefined),2.0
CCOC(=O)C1CCC(CNC(=O)Nc2ccc(-c3nc(-c4ccc(C)cc4C)co3)cc2)CC1 (centres undefined),45.3
Fc1cccc(CN2CCN(Cc3ccc4nonc4c3)CC2)c1,-9.7
C=CCc1c(C)nc2ccc(C(=O)OCC)cc2c1Cl,-102.0*
C[C@H]1CN([C@@H](C)CO)C(=O)c2cc(C#CC3(O)CCCC3)cnc2O[C@@H]1CN(C)S(=O)(=O)c1cccc(F)c1,-112.0*
CO[C@H]1CC[C@@H]2[C@H]1OCCN2C(=O)Cc1ccc2c(c1)OCO2,-0.8
CN1CCCCC(C2CCN(CC(=O)N3CCN(c4ccc(F)cc4)CC3)CC2)C1=O (centres undefined),-15.5
COc1cccc(C#Cc2ccc3c(c2)O[C@H](CN(C)C(=O)CN2CCOCC2)[C@@H](C)CN([C@H](C)CO)S3(=O)=O)c1,-6.0
CCN(CC)C(=O)c1cc(=O)n(CC(=O)Nc2ccc(F)cc2)c2ccccc12,4.8
